Among the data in PubChem BioAssay AID2289 (National Center for Advancing Translational Sciences (NCATS), 2010) are Potency values, retold here.

In all, about 340,000 compounds went through this assay and about 3,300 (0.97%) were called active. About 9% were inconclusive and are not listed. Calls follow the shape of the dose curve; as a rule, active = well fitted inhibition curve with a large enough effect; inconclusive = small, poorly fitted or top-dose-only effect, or effect the other way; inactive = flat fitted curve, though single readings scatter. This is one part of the list.
Potency is read from the fitted curve at half-maximal effect.

This experiment in a line: qHTS Assay for Modulators of miRNAs and/or Inhibitors of miR-21. Also: nearly all actives have a fitted effect of over 55% in size. As to conditions: HeLa miR-21-FLuc reporter, luciferase luminescence, 48 h; actives lower the signal. The procedure, abridged: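 HeLa cells endogenously expressing miR-21, stably carrying CMV-driven firefly luciferase with a downstream miR-21 binding site, 2000 cells/well. Titrations up to approximately 40 uM, 48 hours; luciferase luminescence read.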
For `COc1cc(/C=N/NC(=O)Nc2ccccc2)ccc1OC(C)=O`, the Potency was 8.26 µM (active).
For `CCN(CC)c1ccc(/C=N/NC(=O)Nc2ccccc2)cc1` the value was 4.14 µM (active).
For the compound `Cc1cccc(/C(N)=N/OC(=O)c2ccc(F)cc2)c1`, the Potency is 4.65 µM (active).
`COc1ccc(/C=C/C(=O)O/N=C(\N)c2ccccc2)cc1OC`: the Potency was 5.85 µM (active).
As to `CCCCCC(=O)N/N=C/c1ccc(N(C)C)cc1`, the Potency is 13.1 µM (active).
Turning to `COc1ccc2c(c1)CC/C2=N\OC(=O)c1cccc(C)c1`, the Potency is 4.14 µM (active).
For the compound `COc1ccc(C(=O)O/N=C(\N)c2cccc(C)c2)cc1OC`, the Potency is 8.26 µM (active).
For `O=C(/C=C/c1ccccc1)Nc1cccnc1Cl` the value was 1.85 µM (active); for `COc1ccc(C(=O)O/N=C(\N)c2ccccc2)cc1OC`, 2.07 µM (active); for `Cc1ccccc1/C(N)=N/OC(=O)/C=C/c1ccccc1`, 5.21 µM (active).
To `CC(=O)Oc1ccc(/C=N/NC(=S)Nc2ccccc2)cc1` belongs 0.656 µM (active).
Regarding `C=CCn1cccc(C(=O)Nc2ccc(N(C)C)cc2)c1=O`, the Potency is 4.65 µM (active).
Regarding `Clc1cccc(-c2cc3nc4c(c(NCc5ccco5)n3n2)CCCC4)c1`, the Potency is 2.93 µM (active).
With `c1ccc(CSc2ccc(-c3cccnc3)nn2)cc1`, the Potency is 6.56 µM (active).
Regarding `Fc1cccc(CSc2ccc(-c3cccs3)nn2)c1`, the Potency is 4.14 µM (active).
As for `Cc1cccc(CSc2ccc(-c3cccs3)nn2)c1`, the Potency is 7.36 µM (active).
As for `c1ccc(CSc2ccc(-c3cccs3)nn2)cc1`, the Potency is 2.93 µM (active).
With `COc1ccc(Nc2nc(C)c3ccccc3n2)cc1`, the Potency is 3.29 µM (active).
Regarding `Cc1cc(Nc2ccccc2)nc2cc(O)ccc12`, the Potency is 13.1 µM (active).
Turning to `CCOc1ccc(Nc2cc(C)c3ccccc3n2)cc1`, the Potency was 18.5 µM (active).
As to `COc1ccc(Nc2cc(C)c3ccccc3n2)cc1`, the Potency is 5.85 µM (active).
For `O=[N+]([O-])c1nn(-c2ccc3c(c2)OCCO3)n(O)c1=NCc1ccc(F)cc1` the value was 1.17 µM (active); for `Cc1ccc(CN=c2c([N+](=O)[O-])nn(-c3ccc4c(c3)OCCO4)n2O)cc1`, 1.31 µM (active).
Regarding `COc1ccc(-n2nc([N+](=O)[O-])c(=NCc3cccnc3)n2O)cc1`, the Potency is 2.33 µM (active).
On to `COc1ccc(-n2nc([N+](=O)[O-])c(=NCc3ccc4c(c3)OCO4)n2O)cc1`, for which the Potency was 1.65 µM (active).
On to `CCOC(=O)c1sc(NC(=O)c2sccc2C)cc1C`, for which the Potency was 0.369 µM (active).
To `CCOC(=O)c1sc(NC(=O)c2ccccc2)cc1C` belongs 0.521 µM (active); to `CCOC(=O)c1sc(NC(=O)C2CCC2)cc1C`, 4.65 µM (active); to `COc1ccc2[nH]c(=O)c(CNc3ccccc3C)cc2c1`, 7.36 µM (active).
As for `O=C(N=Nc1c(O)n(Cc2ccccc2)c2ccccc12)c1ccc(O)cc1`, the Potency was 6.56 µM (active).
Turning to `Cc1ccc(NC(=O)CSCc2ccc(F)cc2)cc1`, the Potency is 6.56 µM (active).
Turning to `O=C(CSCc1c(F)cccc1F)Nc1ccccc1`, the Potency is 5.85 µM (active).
For the compound `O=C(CSCc1ccccc1)Nc1ccc(F)c(F)c1`, the Potency was 14.7 µM (active).
For the compound `O=C(CSCc1ccccc1)Nc1cccc(F)c1`, the Potency is 13.1 µM (active).
Take `NC(=O)c1cccnc1Nc1cccc([N+](=O)[O-])c1`: the Potency is 6.56 µM (active).
For `Cc1ccc(Nc2ncccc2C(N)=O)cc1` the value was 1.65 µM (active); for `O=C(NCCc1ccccc1F)c1cccc2cccnc12`, 3.29 µM (active).
Take `Cc1ccc(NC(=O)c2cccc3cccnc23)cc1`: the Potency was 3.69 µM (active).
For `Cc1cc(Cl)ccc1Nc1ncccc1C(N)=O`, the Potency is 2.07 µM (active).
Regarding `Cc1ccc(Nc2ncccc2C(N)=O)cc1[N+](=O)[O-]`, the Potency is 3.29 µM (active).
For the compound `Cc1ccc2oc(C(=O)N3CCCCCC3)c(C)c2c1`, the Potency is 6.56 µM (active).
As for `CCc1nn2c(=O)cc(COC(=O)c3cccs3)nc2s1`, the Potency was 9.27 µM (active).
As for `O=C(Nc1ccc2c(c1)ncn2-c1ccccc1)c1ccco1`, the Potency was 2.33 µM (active).
On to `O=C(O)c1ccc(-c2nc(-c3ccc(Cl)cc3)cs2)cc1`, for which the Potency is 0.414 µM (active).
For the compound `N#CC1CC(c2ccccc2)=NN1c1ccccc1[N+](=O)[O-]` (configuration not stated), the Potency was 5.85 µM (active).
For the compound `COCCCNC(=O)c1ccc(NC(=O)c2nsc3ccccc23)cc1`, the Potency is 3.69 µM (active).
`CC(C)(C)CC(=O)Nc1nnc(-c2cccs2)s1`: the Potency was 1.31 µM (active).
Regarding `O=C(Cn1cnc2ccccc2c1=O)c1ccc2ccccc2c1`, the Potency is 7.36 µM (active).
Consider `Cc1ccc2cc(/C=N/Nc3ccc(C(=O)O)cc3)c(Cl)nc2c1`, for which the Potency is 2.07 µM (active).
On to `Nc1c(Br)cc2oc(-c3ccccc3)nc2c1Br`, for which the Potency is 2.07 µM (active).
For the compound `COc1ccccc1CC(=O)NCc1csc(-c2cccs2)n1`, the Potency was 6.56 µM (active).
On to `O=C(Cc1ccc(Cl)cc1)c1ccc(O)cc1`, for which the Potency was 5.21 µM (active).
To `Cc1ccc(NC(=O)c2c(Cl)nc3ccccn23)cc1` belongs 2.93 µM (active); to `COc1cccc(C(=O)Nc2cc3c(cc2Cl)OCCCO3)c1`, 0.826 µM (active).
Take `Cc1nc2ccc(NC(=O)COc3ccccc3F)cc2s1`: the Potency is 7.36 µM (active).
For `Cc1ccc2cc3cc(C(=O)N4CCCCCC4)oc3nc2c1`, the Potency was 0.261 µM (active).
To `COC(=O)c1c(-c2cccs2)csc1NC(=O)COc1ccccc1` belongs 7.36 µM (active).
With `Cc1ccc2cc(NC(=O)Cc3ccccc3)ccc2n1`, the Potency is 2.07 µM (active).
For `O=C1/C(=C\c2ccc(O)c(O)c2)N=C2CCCCCN12` the value was 14.7 µM (active).
With `COc1cc(C)ccc1OCCOc1ccccc1Cl`, the Potency was 14.7 µM (active).
Take `Cc1ccc2oc(-c3cccc(NC(=O)Cn4cnc5c(=O)n(C)c(=O)n(C)c54)c3)nc2c1`: the Potency was 6.56 µM (active).
As to `CCOC(=O)c1c(C)[nH]c(N=Nc2cccc(OC)c2)c1C`, the Potency is 0.927 µM (active).
`CC(C)n1cnc2cc(NCc3ccco3)ccc21`: the Potency was 11.7 µM (active).
Turning to `O=c1[nH]c(COc2ccc(Br)cc2Cl)nc2ccccc12`, the Potency is 2.61 µM (active).
`Cc1cc(C)nc(S/C=C/C(=O)c2ccccc2F)n1`: the Potency is 11.7 µM (active).
Take `NC(=O)c1ccc(NC(=O)c2cnc3ccccc3n2)cc1`: the Potency was 7.36 µM (active).
As to `Cc1ccc(Nc2nc(N)nc(CSc3nnc(C)s3)n2)cc1`, the Potency is 7.36 µM (active).
